Assay in all cases: NCI-60 one-dose screen, 48 h (100 = growth as untreated, 0 = no growth, -100 = all killed)
Conditions in all cases: 10 µM unless noted

Test [1] relates to DU-145 prostate.
Test [2] deals with K-562 leukemia.
Test [3] deals with MALME-3M melanoma.
The subject of test [4] is MDA-MB-231 breast.
The test system of test [5] is RXF 393 renal.
In test [6] the test system is SF-268 CNS.
The test system of test [7] is SF-295 CNS.
Test [8] deals with SF-539 CNS.
Test [9] concerns UACC-257 melanoma.
Test [10] concerns M14 melanoma.
For test [11], the system named is HCT-15 colon.
For test [12], the system named is HT29 colon.
The test system of test [13] is SNB-75 CNS.
The test system of test [14] is U251 CNS.
Test [15] relates to PC-3 prostate.
Test [16] has as its system SK-MEL-5 melanoma.
For test [17], the system named is UACC-62 melanoma.
Test [18] deals with LOX IMVI melanoma.
Test [19] concerns SK-MEL-28 melanoma.
For test [20], the system named is SNB-19 CNS.

Data on seven molecules can be found in PubChem BioAssay (NCI).

The panel holds about 83,000 compounds, 20% with a hit somewhere; the sample as a whole holds those more often.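 Method: cells in 96-well plates; compound added at one concentration; 48 h incubation; percent growth measured; values under 10 scored active.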 A number with no mark means an inactive call. Active and inactive are the calls of the source.

`C[C@]12O[C@H](C[C@]1(O)CO)n1c3ccccc3c3c4c(c5c6ccccc6n2c5c31)CNC4=O`: the growth in [1] is 3.57% (active); in test [2], 4.93% (active); in test [3] it was -85.3% (active); in [4], -44.2% (active); in [5] it was -90.2% (active); in test [6] it was -45.5% (active). In addition, the growth in test [7] was -83.8% (active); in test [8], -96.6% (active); in test [9] it was -77.2% (active); in test [10] it was -56.4% (active); in test [11], -12.4% (active); in [12], -22.5% (active). In addition, the growth in test [13] is -99.4% (active); in [14], -75.1% (active); in [15] it was -31% (active); in test [16], -87% (active); in [17], -49.9% (active); in test [18], -70.5% (active). The growth in test [19] was -85.9% (active).

Take `CC#CC(=O)N1CCC[C@H]1c1nc(-c2ccc(C(=O)Nc3ccccn3)cc2)c2c(N)nccn12`: the growth is 89.1% in test [1]; 77.2% in [2]; 99% in test [3]; 90.3% in test [4]; 93.3% in test [5]; 79.5% in test [6]. Also, the growth in test [7] is 89.9%; in test [8], 95.4%; in [9], 57.7%; in test [10], 83.1%; in [11] it was 87.8%; in test [12], 73.4%. The growth in test [13] is 77%; in test [20] it was 90.6%; in test [14] it was 83.6%; in [15], 81.1%; in [17], 77.1%; in test [18], 93.7%.

With `COC[C@@H](C)n1c(C2CCOCC2)nc2c1C1C=C(OC)C(c3c(C)noc3C)=CC1N=C2` (some centres not stated), the growth was 65.5% in test [1]; 33.6% in test [2]; 41.2% in test [3]; 25% in test [4]; 55.9% in test [5]; 62.4% in test [6]. Moreover, the growth in test [7] is 45.4%; in [8], 34.5%; in test [9], 41.4%; in test [10], 42.4%; in test [11], 30.7%; in test [12], 17.4%. Also, the growth was 2.03% (active) in test [13]; 46.3% in [20]; 69% in test [14]; 38.2% in test [15]; 38.7% in [16]; 19.6% in test [18]. The growth in [19] is 65.4%.

As for `CCc1cnn2c(NCc3ccc[n+]([O-])c3)cc(N3CCCC[C@H]3CCO)nc12`, the growth was 5.68% (active) in test [1]; 1.85% (active) in test [2]; -46.3% (active) in [3]; 2.67% (active) in test [4]; -64.6% (active) in test [5]; 3.65% (active) in test [6]. Besides, the growth in test [7] was 3.11% (active); in test [8] it was -48.1% (active); in test [9], -42.4% (active); in test [10], -42.5% (active); in test [11], 0.896% (active); in test [12], -29.3% (active). In addition, the growth in test [13] is -74.4% (active); in [20], 6.92% (active); in [14], -8.91% (active); in [15], -20.5% (active); in test [17], -70.7% (active); in test [18], 5% (active). Moreover, the growth in [19] was -34.3% (active).

As for `O=C(Nc1cccc([N+](=O)[O-])c1)c1ccc(Cl)c(Cl)c1`, the growth in test [1] was 74.8%; in test [2] it was 79.9%; in test [3], 30.2%; in test [4] it was 80.7%; in [5], 62.8%; in test [6], 54.4%. Further, the growth in test [7] is 58.7%; in [8], 83%; in test [9] it was 92.5%; in [10], 93.1%; in [11] it was 93.2%; in test [12] it was 78.3%. The growth was -2.87% (active) in test [13]; 53.5% in [20]; 62.4% in [14]; 60.7% in test [15]; 74.4% in [17]; 63.6% in test [18]. Besides, in test [19], the growth was 53.5%.

As to `Cc1nc(NC(=O)N2CCC[C@H]2C(N)=O)sc1-c1ccnc(C(C)(C)C(F)(F)F)c1`, the growth is 34.1% in test [1]; 80.9% in test [2]; 43.8% in test [3]; 65.3% in [4]; 25.6% in test [5]; 54.2% in test [6]. For the same molecule, the growth was 32.8% in [7]; 28.1% in [8]; 40% in test [9]; 41.4% in test [10]; 30.4% in test [11]; 4.8% (active) in test [12]. Moreover, the growth in [13] is 24.8%; in test [20], 66.1%; in test [14], 33.4%; in test [15], 43.3%; in test [17], 23.8%; in test [18] it was 18.8%. The growth in [19] was 49.2%.

For `COc1ccc(-c2cnc(-c3ccc(Cl)cc3)[nH]2)cc1OC`, the growth is 78.7% in test [1]; 115% in test [2]; 155% in test [3]; 78.6% in test [4]; 91.6% in test [5]; 78% in [6]. The growth is 111% in test [7]; 95.6% in test [8]; 119% in test [9]; 115% in [10]; 100% in test [11]; 97.6% in [12]. Moreover, the growth in test [13] was 72.8%; in [20], 96%; in test [14], 102%; in test [15], 81.3%; in test [17], 94.6%; in test [18], 110%. In addition, in test [19], the growth is 104%.
